mHTT CaM bind = inhibitors of human mutant huntingtin-calmodulin interaction; P42858; AlphaScreen His-mHTT/GST-CaM binding, luminescence; inhibition, % at 15 µM; hit rate 3.6% among 190,000; AID 1671202;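 further: 0% = both proteins with DMSO and 100% = one protein alone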
Pf apPOL block = Pf-apPOL DNA polymerase inhibition; AID 1794808; hit rate 0.25% among 210,000; inhibition, % at 10 µM; Recombinant Pf-apPOL, molecular beacon fluorescence, 1.5 h
* hit, by the source's call; i = inactive; / = no result given; + = active, no number. This excerpt belongs to a sample that is enriched for hits. No stated cut-off is given here; in the data, active means inhibition above about 50%; inactive means the rest.

SMILES	mHTT CaM bind	Pf apPOL block
Cc1cc(C)n(C(CC(=O)O)C(=O)O)n1 (centres undefined)	-3	0
Cc1oc(C2CCN(C(=O)c3cc4ccccc4[nH]3)CC2)nc1C(=O)N1CCCC1	83*	1
COc1ccccc1Nc1nc(-c2ccc(OC)c(OC)c2)cs1	41	-2
O=C(Nc1nc(-c2cc3ccccc3oc2=O)cs1)c1ccc(Br)s1	-8	75*
Cc1cccnc1NC(c1ccc([N+](=O)[O-])cc1)c1ccc2cccnc2c1O (centres undefined)	100*	-253
CCOc1ccccc1CN1CCC(NC(C)=O)C(CO)C1 (centres undefined)	-1	-5
COc1cccc(CN2CCc3c(cc(C(=O)NCc4ccc(F)cc4)n3C)C2)c1	54*	-4
CCOc1cc2c(c([N+](=O)[O-])c1)NC(C(C)C)C1CC=CC21 (centres undefined)	73*	1
O=C(O)c1ccc2c(c1)C1C=CCC1C(c1ccccc1Br)N2 (centres undefined)	23	-1
Cc1cccc2nnc(N3CCCC(C(=O)Nc4ccc5c(c4)OCCO5)C3)n12 (centres undefined)	6	1
c1cncc(-c2n[nH]c(C3CCCN(Cc4ccsc4)C3)n2)c1 (centres undefined)	1	-8
Cc1cc(Nc2ccc(C(N)=O)cc2)nc(-n2nc(C)cc2C)n1	95*	4
c1coc(CN2COc3cc4c(cc3C2)OCN(Cc2ccco2)C4)c1	3	/
Cc1nc2sccn2c1-c1csc(Nc2ccc([N+](=O)[O-])cc2)n1	10	-1
COc1ccc(-c2nnc(NC(=O)c3ccc(S(=O)(=O)N4CCCCCC4)cc3)o2)cc1	8	0
CC(C)Cn1c(=O)c(N2CCN(C(=O)Cc3cccc(F)c3)CC2)nc2ccncc21	8	2
Cc1ccc(NC(NC(=O)Nc2ccccc2)C(Cl)(Cl)Cl)cc1 (centres undefined)	85*	-1
Cc1ccc2cc3cc(C(=O)N(C)Cc4ccccc4)oc3nc2c1	-11	1
COc1ccc(Cl)cc1NC(=O)C(=O)NCc1cccnc1	3	-8
CN1C(=CC=C2C(=O)Oc3ccccc3C2=O)C(C)(C)c2ccccc21	-7	i
O=C(COc1ccccc1[N+](=O)[O-])Nc1cc(C(=O)O)cc(C(=O)O)c1	-6	1
COc1ccc(/C=C2\C(=O)Nc3ccc(Br)cc32)cc1O	99*	-8
C[N+]1(CC(O)COc2ccc(C34CC5CC(CC(C5)C3)C4)cc2)CCCC1 (centres undefined)	52*	2
O=C(Cc1ccccc1F)N1CCCC(COc2ccc(C(=O)N3CCOCC3)cc2)C1 (centres undefined)	4	-21
Cc1ccc(-c2nc(C(=O)NC(C)C)c3n2CCCCC3)cc1	20	-2
SMILES	mHTT CaM bind	Pf apPOL block
Cc1ccc(C(=O)N2CCc3sc(C(=O)NCc4cccs4)cc3C2)cc1	5	-5
COc1cc(C2Nc3ccc([N+](=O)[O-])cc3C3C=CCC32)cc(OC)c1OC (centres undefined)	71*	2
Cc1ccc(-n2nc(C)c3sc(N4CCC(NC(=O)c5ccco5)CC4)nc32)cc1	-2	-6
O=C(NC=Nc1cc([N+](=O)[O-])c(-c2ccncc2)n1-c1ccccc1)c1cccc(O)c1	64*	4
Cc1ccc(-c2nc(C(=O)NCc3ccc(F)cc3)cs2)n1C	85*	-5
O=C1C(=C2C=C(c3ccccc3)OC3=C2CCCC3)C(=O)c2ccccc21	14	-74
COc1cccc(-c2ccc3nc(C(=O)NCc4ccncc4)cn3c2)c1	52*	12
Cc1ccc(NCCNS(=O)(=O)c2ccc(-c3csc(C)n3)s2)nn1	99*	-6
O=C(COc1ccccc1C(=O)Nc1ccc(Cl)cn1)c1ccc(Br)cc1	-2	-11
O=C(c1ccc(Br)o1)N1CCC(Cn2ccnc2-c2ccccc2)CC1	1	-5
COc1cc(OC)c2c(-c3ccccc3)cc(=O)oc2c1C(CCN1CCOCC1)c1ccc(N(C)C)cc1 (centres undefined)	94*	-6
COc1cccc(CNC(=O)C2CCN(Cc3cn(C)c4ccc(Cl)cc34)CC2)c1	12	-3
O=C1Nc2ccc(Br)cc2/C1=C/c1ccc(Br)cc1	35	2
COc1ccc(C2=NC(c3ccc(OC)c(OC)c3)NC(c3ccccc3O)C2)cc1 (centres undefined)	53*	-5
COc1ccc(C2C=C(c3cccc(Br)c3)Nc3nnnn32)cc1OC (centres undefined)	65*	4
CCNC(=O)C1CC(c2ccc(F)c(C)c2)CN(C(C)=O)C1 (centres undefined)	-4	-4
N#CCSc1sc2c(O)cc(=O)[nH]c2c1C#N	-1	/

Screening data: PubChem BioAssay, University of Kansas High Throughput Screening Laboratory
